Test results from PubChem BioAssay (NCATS).
Results filed as inconclusive are left out. The source made the active and inactive calls. The call rests on the fitted dose curve; in most records, active means well fitted inhibition curve with a large enough effect; inconclusive means small, poorly fitted or top-dose-only effect; inactive means flat fitted curve, though single readings scatter.

Experiment: Confirmatory screen GU Rhodamine qHTS for Zika virus inhibitors qHTS (AID 1347157); further: nearly all actives have a fitted effect of over 70% in size
Conditions: purified enzyme assay, Rhodamine110 substrate fluorescence, 15 min; series mostly up to 114 µM
Outline: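 Percent inhibition derives from the 15-min fluorescence change (ex 480, em 540 nm), normalized to no-enzyme and no-inhibitor wells. Reactions contained 25 nM NS2B-NS3 complex and 1.5 microM substrate in 10 mM Tris-HCl pH 8.0.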
Potency means the concentration at half of the fitted maximal effect.

Row | SMILES | Potency
1 | CC#C[C@@H](CC(=O)O)c1ccc(OCc2ccc(CN3CCC4(C=Cc5ccccc54)CC3)s2)cc1 | 2.78 µM (active)
2 | COc1ccc(-c2ccccc2)cc1NS(=O)(=O)c1cc(Cl)cc(Cl)c1O | 1.21 µM (active)
3 | O=C(O)c1ccc(N2C(=O)/C(=C/c3ccc(-c4ccc([N+](=O)[O-])cc4)o3)C=C2c2ccccc2)cc1 | 1.56 µM (active)
4 | O=S(=O)(Nc1cc(Cl)c(Oc2cnc3ccccc3c2)c(Cl)c1)c1ccc(Cl)cc1Cl | 1.75 µM (active)
5 | O=C(Nc1cc(C(F)(F)F)cc(C(F)(F)F)c1)c1cnc(Cl)nc1C(F)(F)F | 24.8 µM (active)
6 | CC(C)(C)Sc1c(CC(C)(C)C(=O)O)n(Cc2ccc(Cl)cc2)c2ccc(OCc3ccc4ccccc4n3)cc12 | 3.93 µM (active)
7 | Cc1cc(OCCCS(C)(=O)=O)cc(C)c1-c1cccc(COc2ccc3c(c2)OCC3CC(=O)O)c1 (configuration not stated) | 8.79 µM (active)
8 | CC1=C(C(=O)OC2CCCCC2)C(c2ccc([N+](=O)[O-])cc2)C2=C(CC(C)(C)CC2=O)N1 (configuration not stated) | inactive
9 | COc1ccc2cc(-c3cc(-c4cc(Cl)cc(Cl)c4)nn3C(C)c3ccc(C(=O)NCCC(=O)O)cc3)ccc2c1 (configuration not stated) | 5.55 µM (active)
10 | CC#C[C@@H](CC(=O)O)c1ccc(OCc2cccc(-c3ccc(C(F)(F)F)cc3)c2)cc1 | 0.698 µM (active)
11 | CC(C)C[C@H](C(=O)O)c1cc(-c2ccc(C(F)(F)F)cc2)cc(-c2ccc(C(F)(F)F)cc2)c1 | 3.12 µM (active)
12 | O=C(O)c1ccc(S(=O)(=O)N(Cc2ccc(OC(F)(F)F)cc2)c2ncc(C(F)(F)F)cc2Cl)cc1 | 3.93 µM (active)
